Data published in PubChem BioAssay (NCATS).
Records with an inconclusive call do not appear. Unmarked numbers belong to inactive results. Calls follow the shape of the dose curve; as a rule, active = well fitted inhibition curve with a large enough effect; inconclusive = small, poorly fitted or top-dose-only effect; inactive = flat fitted curve, though single readings scatter.

biological target: Calcium and integrin-binding protein 1 (Homo sapiens) (UniProt Q99828); test: Primary qHTS for Identification of Calcium Integrin Binding Protein 1 (CIB1) Competitor (AID 1508620); settings: CIB1-GST / FITC-alphaIIb peptide fluorescence polarization; series mostly up to 114 µM; activity change, negative = inhibition: at the top concentration;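 also: GST tagged CIB1 binding a fluorescein labelled alphaIIb integrin peptide tracer; top concentration of the series differs between compounds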
Summary of the method: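 Fluorescence polarization competition: CIB1-GST (1 uM final) preincubated with compound 15 min at room temperature, then FITC-labeled alphaIIb peptide (100 nM final) added for another 15 min. Polarization read at Ex 480/Em 540.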
% is scaled to controls: 0 for no effect and ±100 for the full control effect.

Chain of Calcium and integrin-binding protein 1 (Homo sapiens) (Q99828 whole entry, looked up): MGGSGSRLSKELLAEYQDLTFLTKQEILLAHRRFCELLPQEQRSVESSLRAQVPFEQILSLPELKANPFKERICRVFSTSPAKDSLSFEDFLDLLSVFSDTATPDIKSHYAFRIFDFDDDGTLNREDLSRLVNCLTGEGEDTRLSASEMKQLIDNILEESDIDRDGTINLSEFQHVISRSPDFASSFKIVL

Structure (SMILES) | activity change, negative = inhibition
Nc1nc2c(nc(Br)n2[C@@H]2O[C@@H]3COP(=O)(O)O[C@H]3[C@H]2O)c(=O)[nH]1 | -1.75%
COc1ccccc1OCCN1CC(COc2cccc3[nH]c4ccccc4c23)OCC1=O (stereo not drawn) | -5.72%
CCC(C)C(=O)O[C@H]1[C@@H](OC(=O)c2ccoc2)C[C@](C)(O)[C@]23OC(C)(C)[C@H](C[C@H](OC(=O)c4ccoc4)[C@]12COC(C)=O)[C@H]3OC(C)=O (stereo partly drawn) | 2.07% [at 30.2 µM]
C=C(C)C1CC(O)C(C)C12CC(O)C1(C)OC1C2O (stereo not drawn) | -1.09%
CC(=O)N[C@H]1[C@H](O[C@H]2CC[C@@]3(C)C(CC[C@]4(C)C3CC=C3C5CC(C)(C)CC[C@]5(C(=O)O)C(O)C[C@]34C)C2(C)C)O[C@H](CO[C@@H]2O[C@H](C)[C@H](O)[C@H](O)[C@H]2O[C@@H]2OC[C@@H](O)[C@H](O)[C@H]2O)[C@@H](O)[C@@H]1O (stereo partly drawn) | -3.02% [at 30.2 µM]
COc1cc(CCc2ccc(OCC=C(C)C)cc2)cc(OC)c1OC | 1.34% [at 57.7 µM]
Cc1cc(F)c(C(=O)Nc2cccc(-c3nncn3C(C)C)n2)cc1-n1cnc(C2CC2)c1 | 0.135% [at 57.7 µM]
C/C1=C/CCC2=CC(OC2=O)C(C)(C)/C=C/C1=O (stereo not drawn) | 3.73%
C=C1CC[C@H]2C(=C)CC[C@H]3C(=C)C(=O)O[C@@H]3[C@@H]12 | -18.3%
C=CC(=O)N1CCCN(c2cc(NCCC(=O)O)nc(-c3ccccn3)n2)CC1 | -18.6%
Cn1ccc(NC(=O)c2cc(Oc3ccc(C(=O)N4CCC4)c(F)c3)c3c(c2)OC(C)(C)C3)n1 | 8.8%
C=C1[C@@H](OC(C)=O)CC[C@@]2(C)[C@@H](OC(C)=O)[C@H](OC(C)=O)C3=C(C)C[C@H](OC(=O)C(C)CC)[C@@H]([C@@H](OC(C)=O)[C@H]12)C3(C)C (stereo partly drawn) | -19.5% [at 30.2 µM]
C=C1C(=O)O[C@@H]2/C=C(/C)[C@@H](OC(C)=O)C/C=C(\C)C[C@@H](OC(=O)/C(=C/CO)CO)[C@@H]12 | 2.03% [at 57.7 µM]
